Results reported in publication PMC12136788.
Substitutions are numbered along the chain they refer to. Over roughly 5,800 sequences, “enrichment r” has its median near 0.68; the highest 2% begin near 11. The entries come from a sample that favours the highest values as a whole.

T1: UNK ZnF1-6 (called full-length) (human, UniProt Q9C0B0 30-357)
T1 sequence: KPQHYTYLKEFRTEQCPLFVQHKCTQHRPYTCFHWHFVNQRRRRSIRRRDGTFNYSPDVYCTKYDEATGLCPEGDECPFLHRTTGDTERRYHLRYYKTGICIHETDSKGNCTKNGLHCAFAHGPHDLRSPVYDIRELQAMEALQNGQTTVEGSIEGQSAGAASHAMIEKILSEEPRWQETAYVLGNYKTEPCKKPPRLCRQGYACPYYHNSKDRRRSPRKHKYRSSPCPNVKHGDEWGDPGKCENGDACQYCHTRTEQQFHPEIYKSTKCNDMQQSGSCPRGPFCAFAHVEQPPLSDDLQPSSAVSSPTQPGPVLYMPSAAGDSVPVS

B1: chr1:203709306:203709407:+|CDS|ENSG00000058668|msi1|total|mutant (ssRNA)
RNA: GGGAGUUCUACAGUCCGACGAUCUCCAGAGAAGGAGGGAGGCCUGCCUCGGCAGGUGGGCAACAAGACCGAGUGUGCUCUGCCCGGCUUUGUCACAGAUCUGAAGCAGGAUUAUCAGGCUGUGCGUAAUGAAGUGCCCGAGGACAACAGAGGAUUGAGCAUCA
B2: chr1:225789428:225789553:+|3pUTR|ENSG00000143742|unk|FALSE|unique (ssRNA)
RNA: GGGAGUUCUACAGUCCGACGAUCUUAGAGAAAGUGUUGGGACAGAAAGUACUUUAUGUAACUAAGUGGGCUGUUCAGAAGCUUAGAGGUCAUUUUUUGUAAUUUUCUUUUUAAUUACUUUAGAGAGCUAGGGAUGCAAAUGUUCAACAGAGGAUUGAGCAUCA
B3: chr22:27980698:27980799:-|3pUTR|ENSG00000100154|unk|total|mutant (ssRNA)
RNA: GGGAGUUCUACAGUCCGACGAUCUAACCAUUAAUUUAUUUUAUAAAGAAAGGAAAUGCUGAAAGUCGUAUCCGUACUGAGUUCCGUUGGAGAAUUCCGAUAAGUAAGUAUCUUUCCGGUAAUUCUAAAAUUAAAAUCCUACCCCAACAGAGGAUUGAGCAUCA
B4: ENSG00000124766:be:win_3501|3pUTR|ENSG00000124766|bound_else_gene|NA|bound_elsewhere_windowed (ssRNA)
RNA: GGGAGUUCUACAGUCCGACGAUCAACUUGUAAACCACAUCUUUUUUGCACUUUUUUUAUAAGCAAAAACGUGCCGUUUAAACCACUGGAUCUAUCUAAAUGCCGAUUUGAGUUCGCGACACUAUGUACUGCGUUUUUCAUUCUCAACAGAGGAUUGAGCAUCA
B5: chr10:60791946:60792061:+|CDS|ENSG00000170312|unk|FALSE|unique (ssRNA)
RNA: GGGAGUUCUACAGUCCGACGAUCGUCAGCUCGUUACUCAACUCCAGUUGACAUUUGGAGUAUAGGCACCAUAUUUGCUGAACUAGCAACUAAGAAACCACUUUUCCAUGGGGAUUCAGAAAUUGAUCAACUCUUCAGGAUUUUCAACAGAGGAUUGAGCAUCA
B6: chr19:13098382:13098626:+|3pUTR|ENSG00000008441|msi1|FALSE|unique (ssRNA)
RNA: GGGAGUUCUACAGUCCGACGAUCACGCAGUAUAUACGAGUAUCUCUAUAUAUAGUACUAAUGGAUUUGGUGUGCUUCCCCCUUAGCGUCCCCCUCCCUCUGCUCCUCCUCCUUCAGCCUGGUCUCCCCCUCUUCUCUGCCCUCCAACAGAGGAUUGAGCAUCA
B7: chr6:149410404:149410522:+|3pUTR|ENSG00000055208|unk|FALSE|bound_elsewhere (ssRNA)
RNA: GGGAGUUCUACAGUCCGACGAUCUUAUAUUUCUAUAUGUAUAGUGUAAUAGCCUUUUGUUAACUAAUUUUCUUUUUUCCUUUUAGUAAUUAAGCACGAUCAUGUCCCUUUUUAAGCCUUACCUGAGAGGAACAAUGCCUUAAACAACAGAGGAUUGAGCAUCA
B8: ENSG00000006432:stop:overlap|stop_codon|ENSG00000006432|stop_codon|NA|stop_codon (ssRNA)
RNA: GGGAGUUCUACAGUCCGACGAUCGAGCGGAACUGAACACACACAGGCCUGCCCCUUAUGAGAUCCAGCAGGAGUUCUGGUCUUAGCACGAAAAGGAUUGGGGCGGGCAAGGGGGACAGCCAGCGGAGAUGAGGGGAGCUGGCGCAACAGAGGAUUGAGCAUCA
B9: chr10:52765379:52768136:-|three_prime_utr|ENSG00000165471|control|control|control (ssRNA)
RNA: GGGAGUUCUACAGUCCGACGAUCUUGUUCCUUUUGUGGGCAAUCACUAAAAAUGAUCACUAACAGCACCAACAAAGCAAUAAUAGUAGUAGUAGUAGUUAGCAGCAGCAGUAGUAGUCAUGCUAAUUAUAUAAUAUUUUUAAUCAACAGAGGAUUGAGCAUCA
B10: chr6:149410404:149410522:+|3pUTR|ENSG00000055208|unk|total|mutant (ssRNA)
RNA: B7 RNA with U41C, A42C, U49C, A50C, U83C, A84C
B11: chr16:1487315:1487970:-|CDS|ENSG00000251692|control|control|control (ssRNA)
RNA: GGGAGUUCUACAGUCCGACGAUCGGGGGAGCUGGCGCAGCUCAAGGCCUGGGUGAGGAAGCUGCAGCGCCGAGGCCGGAAAGUAGACACGCGGCUGCGGGCCUUGGACCUCACCCUGGGCGAGAGGAGCCAGCAGCGGGCCCGCAACAGAGGAUUGAGCAUCA
B12: chr2:15946816:15946917:+|3pUTR|ENSG00000134323|unk|FALSE|unique (ssRNA)
RNA: GGGAGUUCUACAGUCCGACGAUCUAUAUGCCUUUUUCCUAGCCUGUUUCUUCCUGUUAAUGUAUUUGUUCAUGUUUGGUGCAUAGAACUGGGUAAAUGCAAAGUUCUGUGUUUAAUUUCUUCAAAAUGUAUAUAUUUAGUGCUCAACAGAGGAUUGAGCAUCA
B13: chr3:112140897:112141281:-|three_prime_utr|ENSG00000172139|control|control|control (ssRNA)
RNA: GGGAGUUCUACAGUCCGACGAUCACUUUUUGCAAAAUUUCCUUGAUUUAAAAUAUUUGUUAUUUUAAAUAUACAAAACAUUUUAGAAAAUCUUAGAGUAAAUUUUAGUCUUAAAGCCAGAAAAUAAGUUUAUAGCCAUCUAGACAACAGAGGAUUGAGCAUCA
B14: chr6:132743869:132744491:-|three_prime_utr|ENSG00000112303|control|control|control (ssRNA)
RNA: GGGAGUUCUACAGUCCGACGAUCAUGUGGGACCAGCAAUUCAGCAAUAACUUACCUGCUAAUAUUCAUAUUAUUAAUGAUCAUAGCUUUGCAAAAUAUUGUAAUGUUAUAGGGCGUCUCUUUAUCACUCAGCUUCUGCAUCAUCAACAGAGGAUUGAGCAUCA
B15: chr17:142788:147440:-|three_prime_utr|ENSG00000272636|control|control|control (ssRNA)
RNA: GGGAGUUCUACAGUCCGACGAUCGAGACCUCAGCACCUGCCCAGGGGAAGGGGACACGCCCAUCUGGGAGCAAAGACCCUUCUAGAGGCCAGCCCCGGCUGAGAGGACAGGAGUGUGGGGGCGCCUUGGCGGACAGUGGGAACCAACAGAGGAUUGAGCAUCA

Target: T1, UNK ZnF1-6 (called full-length)
Assay: nsRBNS (natural sequence RNA bind-n-seq); RBNS binding buffer (assumed for nsRBNS): 25 mM Tris pH 7.5, 150 mM KCl, 3 mM MgCl2, 0.01% Triton X-100, 500 ug/ml BSA, 20 U/ml SUPERase-In, 4 C; UNK is unkempt and MSI1 is Musashi-1; names of the RNAs are library labels; protein concentration not given here; high values mean tight binding

Binder | binding signal
B1 | 0.691 enrichment R
B2 | 1.53 enrichment R
B3 | 0.76 enrichment R
B4 | 0.497 enrichment R
B5 | 0.452 enrichment R
B6 | 1.99 enrichment R
B7 | 66 enrichment R
B8 | 11.7 enrichment R
B9 | 16.5 enrichment R
B10 | 4.24 enrichment R
B11 | 0.727 enrichment R
B12 | 1.93 enrichment R
B13 | 2.83 enrichment R
B14 | 0.744 enrichment R
B15 | 0.805 enrichment R
